A selection: hits, their analogues and other compounds. The true share with any hit is near 7.3%.
ELG1 genotoxic = inducers of genotoxicity in HEK293T ELG1-luciferase cells; AID 504466; Potency, µM (titrated, usually from 46 µM), without a hit: at the top dose activity change, positive = activation, usual class: activators; HEK293T ELG1-luciferase reporter, luminescence, 16 h; hit rate 1.3% among 330,000; also: % of control where 0% means no effect; nearly all actives have a fitted effect of over 60% in size
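Genotoxic stress is detected as increased luminescence from luciferase-tagged ELG1 in HEK293T cells, measured with ONE-Glo after a 16 hr treatment at 37 °C.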
Luc counter = Kinase-Glo luciferase inhibition (counter-screen); AID 1379; hit rate 0.28% among 200,000; Q27757; Potency, µM (highest dose often 38.3 µM), for inactives: at the top dose activity change, negative = inhibition, most hits filed as inhibitors; Kinase-Glo luciferase, ATP luminescence, 8 min; also: % is scaled to controls: 0 for no effect and ±100 for the full control effect; nearly all actives have a fitted effect of over 60% in size
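Compounds were added to a substrate mix at pH 7.2 (50 mM imidazole, 10 uM ATP, within the enzyme's linear range), followed by Kinase-Glo detection reagent; luminescence was measured after 8 minutes at ambient temperature.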
Rab9 promoter act = Rab9 promoter activation | Huh7 Rab9 promoter-luciferase reporter, luminescence, 24 h | Potency, µM (top dose mostly 9.22 µM), for the others: at the highest dose activation, negative = inhibition, hits mostly activators | hit rate 2.8% among 320,000 | AID 485297; also: % of control where 0% means no effect; nearly all actives have a fitted effect of over 60% in size
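Huh7 cells stably carrying a Rab9 promoter-luciferase reporter, 1500 cells per well in OP-MEM I with 10% FBS, treated with compound 24 hours at 37C. Luciferase activity read by luminescence after 10 minutes with Amplite reagent.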
NPC1 promoter act = activates the NPC1 promoter. Potency, µM (series often up to 9.22 µM), without a hit: at the highest dose activation, usual class: activators. Huh7 NPC1 promoter luciferase reporter, 24 h. hit rate 2.4% among 320,000. AID 485313; also: % of control where 0% means no effect; nearly all actives have a fitted effect of over 60% in size
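Huh7 cells stably carrying NPC1 promoter–luciferase, plated in Opti-MEM with 10% FBS for 2 h, were exposed to compound in DMSO for 24 h at 37 °C; luciferase reagent was added for 10 min and luminescence read.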
FLuc modulator = firefly luciferase modulation, counter-screen for miR-21 project; Potency, µM (highest dose often 57.5 µM), inactives show at the top dose activity change, negative = inhibition, most hits filed as inhibitors; hit rate 6.9% among 360,000; purified FLuc, Km substrates, luminescence inhibition; P08659; AID 588342;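 also: plate controls were vehicle for no effect and reference inhibitor for full effect; nearly all actives have a fitted effect of over 55% in size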
Target sequence (P08659 whole entry, looked up): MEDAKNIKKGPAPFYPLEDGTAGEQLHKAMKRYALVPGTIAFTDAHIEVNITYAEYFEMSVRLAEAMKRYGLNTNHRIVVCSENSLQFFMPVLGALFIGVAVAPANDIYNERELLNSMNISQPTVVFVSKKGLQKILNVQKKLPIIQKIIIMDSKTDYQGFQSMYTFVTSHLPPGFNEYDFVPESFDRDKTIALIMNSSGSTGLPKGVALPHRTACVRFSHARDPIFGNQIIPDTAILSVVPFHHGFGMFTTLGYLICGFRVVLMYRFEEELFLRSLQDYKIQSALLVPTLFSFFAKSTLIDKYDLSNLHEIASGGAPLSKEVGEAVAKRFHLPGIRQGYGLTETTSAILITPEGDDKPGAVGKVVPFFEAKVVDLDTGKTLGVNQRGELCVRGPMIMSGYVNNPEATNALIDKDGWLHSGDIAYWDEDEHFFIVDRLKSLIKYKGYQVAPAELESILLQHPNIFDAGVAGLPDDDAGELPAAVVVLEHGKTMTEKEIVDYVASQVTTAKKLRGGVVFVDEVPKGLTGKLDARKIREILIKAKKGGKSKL
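Purified P. pyralis luciferase, 10 nM final, with Km-level 10 uM D-luciferin and 10 uM ATP in 50 mM Tris acetate pH 7.5, 10 mM Mg acetate, 0.01% Tween-20, 0.05% BSA; 6-point qHTS titration about 60 µM downward; luminescence read.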
SMN2 splice enh = enhancers of SMN2 splice variant expression | hit rate 2.8% among 210,000 | HEK293 SMN2-luciferase splicing reporter, luminescence, 30-36 h | AID 1458 | Potency, µM (series often up to 46.1 µM), without a hit: at the highest dose activity change, positive = activation, most hits filed as activators; also: % of control where 0% means no effect; nearly all actives have a fitted effect of over 55% in size
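qHTS luciferase splicing reporter: luminescence rises when SMN2 exon 7 is included in transfected HEK293 cells. Compound exposure lasted 30-36 h at 37C, with 4.5 mM final sodium butyrate as control, followed by a ONE-Glo read.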
* hit, by the source's call; [ ] = dose if it differs, or a comment. Calls follow the shape of the dose curve; as a rule, active = well fitted curve in the direction sought with a large enough effect; inconclusive = small, poorly fitted or top-dose-only effect, or another doubt; inactive = no such curve, though single readings can be large; an effect the other way counts as inactive or inconclusive. Potency is read from the fitted curve at half-maximal effect.

COc1cc(/C=C/[N+](=O)[O-])ccc1O was read as ELG1 genotoxic -18%, Luc counter -1%, Rab9 promoter act 1%, NPC1 promoter act -6%, FLuc modulator inconclusive and SMN2 splice enh inconclusive.
Screening CCOc1ccc(N(C(C)C(=O)Nc2cc(Cl)ccc2OC)S(C)(=O)=O)cc1 (stereo unspecified) returned FLuc modulator 6% and SMN2 splice enh -47%.
For Cn1cnc2cc(NC(=O)c3ccc(Cl)cc3)ccc21 the results were ELG1 genotoxic inconclusive, Luc counter 0%, Rab9 promoter act 2.8µM*, NPC1 promoter act 2.8µM*, FLuc modulator 12µM* and SMN2 splice enh 11µM*.
Screening N#Cc1c(N2CCNCC2)nc(-c2ccco2)c2c1CCCC2 returned ELG1 genotoxic -2%, Rab9 promoter act -6%, NPC1 promoter act -7% and FLuc modulator -2%.
`OC(c1ccccc1)(c1ccccc1)c1ccncc1` gave ELG1 genotoxic -2%, Luc counter -2%, Rab9 promoter act 0%, NPC1 promoter act -3%, FLuc modulator 1% and SMN2 splice enh -4%.
CCCOC(=O)c1cc2c(cn1)[nH]c1ccccc12 was read as SMN2 splice enh 28µM*.
For C[N+](C)(C)CC#CCOC(=O)Nc1cccc(Cl)c1 the results were Luc counter -9%, Rab9 promoter act -6%[46.1 µM], NPC1 promoter act 11%[46.1 µM] and SMN2 splice enh 23%.
Screening Cc1cc(N=Nc2ccccc2C)ccc1N returned SMN2 splice enh 14µM*.
Screening CSc1cccc(CNC(=O)C2CCC(=O)N(Cc3cccc(C(F)(F)F)c3)C2)c1 (stereo unspecified) returned ELG1 genotoxic inconclusive, Rab9 promoter act inconclusive, NPC1 promoter act inconclusive and FLuc modulator 17µM*.
Nc1c(C(=O)Nc2ccc(Cl)cc2)sc2nc3c(cc12)N1CCC3CC1 was read as FLuc modulator -15% and SMN2 splice enh -5%.
For Cc1ccc(C(=O)Nc2nc3ccccc3[nH]2)cc1 the results were ELG1 genotoxic inconclusive, Rab9 promoter act 0.63µM*, NPC1 promoter act 0.56µM* and FLuc modulator 0.095µM*.
For CC1(C)CN=C(Nc2nc3ccccc3s2)S1 the results were ELG1 genotoxic 5.8µM*, Luc counter -1%, Rab9 promoter act 0.63µM*, NPC1 promoter act 1.8µM*, FLuc modulator 3.4µM* and SMN2 splice enh 13µM*.
For O=C1NC(=O)C(=Cc2ccc(N3CCN(C(=O)c4ccccc4)CC3)c([N+](=O)[O-])c2)C(=O)N1 the results were ELG1 genotoxic 1%, Rab9 promoter act 2%, NPC1 promoter act 0% and FLuc modulator 21µM*.
CC1CCN(CC(=O)c2ccccc2Cl)CC1 was read as ELG1 genotoxic inconclusive, Luc counter -3%, Rab9 promoter act inconclusive, NPC1 promoter act 23%, FLuc modulator 11µM* and SMN2 splice enh inconclusive.
For O=C1NC(=O)N(Cc2ccc(F)cc2)C(=O)/C1=C\c1ccc(N2CCCC2)cc1 the results were ELG1 genotoxic 11%, Rab9 promoter act 2%, NPC1 promoter act -4% and FLuc modulator inconclusive.
Screening COc1ccc(C(=O)Nc2cc(Cl)ccc2C(=O)O)cc1 returned ELG1 genotoxic 6%, Rab9 promoter act 16%, NPC1 promoter act 13% and FLuc modulator 15µM*.
`C=CCC(O)(C(=O)OC)c1ccccc1` (stereo unspecified) gave Luc counter 1% and SMN2 splice enh 11%.
`Cn1nc(OC(=O)Nc2ccccc2)cc1C(F)(F)F` gave ELG1 genotoxic 13%, Luc counter -9%, Rab9 promoter act 29%, NPC1 promoter act inconclusive, FLuc modulator 17µM* and SMN2 splice enh 17%.
`O=C(C1CCCN(c2nnc(-n3cccc3)s2)C1)N1CCC2(CC1)OCCO2` (stereo unspecified) gave ELG1 genotoxic 1%, Luc counter 2%, Rab9 promoter act -1%, NPC1 promoter act -1%, FLuc modulator -8% and SMN2 splice enh 18%.
For Cc1cccnc1-n1c(CN2C(=O)c3ccccc3C2=O)nc2ccccc2c1=O the results were ELG1 genotoxic 1%, Luc counter 10%, Rab9 promoter act -3%, NPC1 promoter act -1%, FLuc modulator 1% and SMN2 splice enh -2%.
`Cc1ccc2nc(N3CCC(C(=O)N4CCC5(CC4)OCCO5)CC3)sc2c1` gave ELG1 genotoxic 0%, Luc counter -2%, Rab9 promoter act inconclusive, NPC1 promoter act inconclusive and FLuc modulator 12µM*.
For CCOc1ccc(/C=C/C(=O)C(C(N)=O)=C2SCCS2)cc1 the results were ELG1 genotoxic 8%, Luc counter -4%, Rab9 promoter act inconclusive, NPC1 promoter act inconclusive, FLuc modulator 1.7µM* and SMN2 splice enh -28%.
For Cc1ccc(N2C(=O)NC(=O)/C(=C\c3ccc(N4CCOCC4)cc3)C2=O)cc1 the results were ELG1 genotoxic 6%, Luc counter -8%, Rab9 promoter act 1%, NPC1 promoter act 9%, FLuc modulator -18% and SMN2 splice enh 10%.
CCN(CC)C(=O)Oc1ccc2cc(Br)ccc2c1 was read as ELG1 genotoxic inconclusive, Luc counter -2%, Rab9 promoter act 22%, NPC1 promoter act 8%, FLuc modulator 21µM* and SMN2 splice enh 2%.
CN(C)C(=O)Oc1ccc(-c2cn3cc(C(F)(F)F)ccc3n2)cc1 was read as ELG1 genotoxic 10%, Luc counter -2%, Rab9 promoter act -16%, NPC1 promoter act inconclusive, FLuc modulator 3µM* and SMN2 splice enh inconclusive.
`O=C(OCc1ccc(Cl)c(Cl)c1)c1ccccn1` gave ELG1 genotoxic 1%, Luc counter -10%, Rab9 promoter act -2%, NPC1 promoter act -2%, FLuc modulator 15µM* and SMN2 splice enh -6%.
For Cc1ccc(-n2c(O)c(/C=N/NC(=O)c3ccncc3)c(=O)[nH]c2=O)cc1C the results were ELG1 genotoxic 4%, Luc counter 0%, Rab9 promoter act -6%, NPC1 promoter act 0%, FLuc modulator 0% and SMN2 splice enh inconclusive.
